In the library only some 4.6% were active in any assay of this set; here they are far more common.
ADAM17 inh: inhibits human ADAM17; P78536; recombinant ADAM17, EDANS/DABCYL FRET peptide cleavage; inhibition, % at 6.95 µM; hit rate 0.83% among 370,000;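 active = inhibition above the mean of compounds lying between control limits plus 3 SD, set per campaign, cut at about 8.5% in these data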
FAS-TE inh: inhibitors of human fatty acid synthase thioesterase domain | P49327 | recombinant FAS-TE, OMFH fluorogenic substrate, fluorescence endpoint | inhibition, % at 15 µM | hit rate 0.67% among 360,000 | AID 602261;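 active = compounds whose normalised, plate-corrected inhibition of enzyme fluorescence in the single-dose primary screen is 50% or more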
proKLK7 act: activates the human kallikrein-7 zymogen; activation, % at 7 µM; AID 652039; hit rate 0.9% among 370,000; purified proKLK7, EDANS-DABCYL substrate fluorescence; 100% is mature enzyme control, 0% vehicle; P49862;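 active = activation above the mean of all tested compounds plus 3 SD, computed per campaign excluding outliers beyond control limits, cut at about 13% in these data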
Target sequence (P49862 whole entry, looked up): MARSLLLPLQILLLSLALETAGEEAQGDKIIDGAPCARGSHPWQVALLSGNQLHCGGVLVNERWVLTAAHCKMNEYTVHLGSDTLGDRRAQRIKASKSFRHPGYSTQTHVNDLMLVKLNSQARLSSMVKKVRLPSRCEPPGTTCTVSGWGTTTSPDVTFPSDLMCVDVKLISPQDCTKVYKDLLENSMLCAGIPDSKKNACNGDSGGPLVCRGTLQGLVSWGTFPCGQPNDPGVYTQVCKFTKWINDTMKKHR
ADAM10 inh: inhibitors of human ADAM10. hit rate 0.62% among 370,000. inhibition, % at 7 µM. AID 720582. recombinant ADAM10, EDANS/DABCYL FRET peptide cleavage, 3 h. O14672;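 active = inhibition above a per-campaign cutoff equal to the mean of compounds falling between control-based bounds plus 3 SD, cut at about 20% in these data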
GRIN3A LBD mod: modulators (binders) of human NR3A ligand-binding domain; hit rate 2.5% among 340,000; NR3A LBD differential scanning fluorimetry, Tm shift; 0% = protein alone, 100% = glycine-bound protein; AID 1259313; Tm shift relative to glycine control, % at 25 µM;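 active = melting temperature shift of at least 10% of the positive control shift, at one fixed dose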
proKLK7 act conf: confirmation of human kallikrein-7 zymogen activators; shares compounds with proKLK7 act; hit rate 68% among 3,200; purified proKLK7, EDANS-DABCYL substrate fluorescence; scaled: vehicle 0, mature enzyme 100; activation, % at 7 µM; AID 686949;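 active = activation, as change over the incubation, above the mean of all tested compounds plus 3 SD, cut at about 13% in these data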
EDANS interfere: fluorescence interference counter-screen for KLK7 activators | shares compounds with proKLK7 act | EDANS-DABCYL substrate fluorescence interference, no enzyme, 4 h; solvent 0%, active enzyme control 100% | activation, % at 7 µM | hit rate 80% among 3,200 | AID 686952;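 active = activation above the all-compound mean plus 3 SD, ignoring values outside control-based bounds, cut at about 4.8% in these data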;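 also: value is the 4 h activation minus the activation read at time zero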
EDANS interf: EDANS fluorescence interference in dose response, no enzyme; EDANS-DABCYL peptide fluorescence interference; hit rate 20% among 250; EC50, µM; shares compounds with proKLK7 act; AID 720493;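 active = compounds that raise the fluorescence signal in this interference counterscreen, with EC50 at or below 10 µM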;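 also: intact quenched peptide substrate alone read at 355 nm excitation and 520 nm emission; signal is fluorescence gain from T0 to T4 after four hours at room temperature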
Hits are given with their value; n = inactive; x = not tested or not shown.

SMILES	ADAM17 inh	FAS-TE inh	proKLK7 act	ADAM10 inh	GRIN3A LBD mod	proKLK7 act conf	EDANS interfere	others
Cc1c(C2(O)CCCCC2)[nH]c2cnccc12	n	n	77	n	n	24	14	EDANS interf=n
O=C(NCc1ccccc1F)C1C2C=CC3(CN(Cc4ccccc4)C(=O)C13)O2 (stereo unspecified)	n	x	n	n	x	x	x
O=[N+]([O-])c1ccccc1S(=O)(=O)N1CCC(c2cn3ccccc3n2)CC1	n	x	n	n	x	x	x
COC(=O)[C@H](N[C@H](/C=C/c1ccccc1)[C@@H](O)Cc1ccccc1)c1ccccc1	n	x	n	n	x	x	x
c1cn2c(-c3ccoc3)cncc2n1	n	n	n	n	x	x	x
CN1CCCC1CCNc1ccc2c(=O)c3ccccc3oc2c1 (stereo unspecified)	n	n	76	n	n	72	80
COC(=O)c1cc2c(=O)n3ccccc3nc2n(Cc2cccnc2)c1=N	x	x	x	x	n	x	x
C[C@@H]1CN([C@@H](C)CO)C(=O)CCCn2cc(nn2)CO[C@H]1CN(C)C(=O)Nc1cccc(F)c1	n	x	n	n	x	x	x
O=c1c2ccccc2oc2cc(NCCCN3CCOCC3)ccc12	n	n	75	n	n	65	64
O=c1[nH]c2cc3c(cc2cc1CN(Cc1nnnn1CC1CCCO1)C1CCCCC1)OCO3 (stereo unspecified)	n	n	51	n	n	n	n
O=C(Nc1c(-c2ccc(C(F)(F)F)cc2)nc2ncccn12)C1CC1	n	x	27.2	n	x	29.3	26.7
COC(=O)c1cc2c(s1)-c1ccccc1OC2	n	n	82	n	n	76	80
COC(=O)c1cc(C(C)c2ccccc2O)n2ccccc12 (stereo unspecified)	n	x	n	n	x	x	x
COc1ccccc1N1CCN(C(=O)c2cc3c(s2)-c2ccccc2OC3)CC1	n	n	n	n	n	x	x
COC(=O)c1ccc(C(=O)OC)c(NS(C)(=O)=O)c1	n	n	28.0	n	n	21.4	20.6
O=c1oc2c(O)cccc2cc1-c1nc2ccccc2[nH]1	n	n	46	n	n	75	67
c1ccc(-c2nnc3n2N=C(c2ccc4ccccc4c2)CS3)cc1	n	x	n	n	x	x	x
CC(=O)c1cc2cc(O)ccc2o1	n	n	83	n	n	71	64
Cn1c2ccccc2c(=O)c2cc(NCCCN3CCOCC3)ccc21	n	n	75	n	n	70	76
COc1ccc(Cn2c(NC(=O)c3ccccc3)nc(Cc3ccccc3)c2-c2ccccc2)c(OC)c1	n	x	n	n	x	x	x
NCc1ccc(OCCCN2CCC(C(O)(C3=CCCC3)c3ccccc3)CC2)cc1 (stereo unspecified)	n	x	n	n	x	x	x
Cc1cc2c(nn1)CCc1c-2no[n+]1[O-]	n	n	n	n	n	x	x
C[C@]12c3[nH]c4cc(-c5ccco5)ccc4c3CCN1C(=O)[C@@H](CC(=O)NCCN1CCOCC1)C[C@@H]2C(=O)N1CCOCC1	n	n	52	n	n	35	51
C=CCn1c(SCc2c(Cl)cccc2Cl)nnc1-c1cccc(C)c1	n	x	n	n	x	x	x
CCOC(=O)[C@H]1[C@H]2COc3ccc(C)cc3[C@@H]2N2C(=O)CN(Cc3ccc(C)cc3)C(=O)[C@@]12C	n	n	n	n	n	x	x
SMILES	ADAM17 inh	FAS-TE inh	proKLK7 act	ADAM10 inh	GRIN3A LBD mod	proKLK7 act conf	EDANS interfere	others
Cc1ccc(NC(=O)c2cccs2)cc1	n	n	n	n	n	x	x
CCOC(=O)[C@]12CCCC=C1N(CCCOC)C(=O)[C@@H]2CC(=O)NCc1ccccc1	n	x	n	n	x	x	x
Cc1cc2nc(-c3ccc(SCc4ccccn4)nc3)[nH]c2cc1C	n	n	126.8	n	n	24.9	15.8	EDANS interf=n
COC(=O)C1=C(C)N(CCCC(=O)O)C(=O)NC1c1cc2c(cc1[N+](=O)[O-])OCO2 (stereo unspecified)	n	n	13.2	n	n	13.1	14.2
CN(C)[C@@H]1CCN(c2cccc3c2S(=O)(=O)N2CC[C@@H](C2)O3)C1	n	x	n	n	x	x	x
COC(=O)C1CN(Cc2cn(Cc3ccc(C)cc3)nn2)CCS(=O)(=O)N1Cc1ccc(Cl)cc1 (stereo unspecified)	n	x	n	n	x	x	x
CC1=CC2=C(C=O)C(=O)C(C)(O)C(O)C2=CO1 (stereo unspecified)	n	n	21	n	x	29	27
